# The whole screen tested about 47,000 compounds, of which about 2,800 (6%) were called active. Rule as the data show it: active = z-score above about 3 (passing the limit was not always enough); inactive = the rest. This excerpt belongs to a sample that is enriched for actives.
# Target: Endoribonuclease Dicer (Homo sapiens) (UniProt Q9UPY3)
# Assay: inhibitors of Dicer pre-microRNA processing, primary screen, biochemical, cat-ELCCA, chemiluminescence (AID 1347074);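 also: plate controls were vehicle for no effect and no enzyme for full effect; higher signal means more uncleaved substrate so more Dicer inhibition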
# Settings: cat-ELCCA pre-miR-21 Dicer processing, at 25 µM, hits give high values
# Sequence of Endoribonuclease Dicer (Homo sapiens) (Q9UPY3 whole entry, looked up): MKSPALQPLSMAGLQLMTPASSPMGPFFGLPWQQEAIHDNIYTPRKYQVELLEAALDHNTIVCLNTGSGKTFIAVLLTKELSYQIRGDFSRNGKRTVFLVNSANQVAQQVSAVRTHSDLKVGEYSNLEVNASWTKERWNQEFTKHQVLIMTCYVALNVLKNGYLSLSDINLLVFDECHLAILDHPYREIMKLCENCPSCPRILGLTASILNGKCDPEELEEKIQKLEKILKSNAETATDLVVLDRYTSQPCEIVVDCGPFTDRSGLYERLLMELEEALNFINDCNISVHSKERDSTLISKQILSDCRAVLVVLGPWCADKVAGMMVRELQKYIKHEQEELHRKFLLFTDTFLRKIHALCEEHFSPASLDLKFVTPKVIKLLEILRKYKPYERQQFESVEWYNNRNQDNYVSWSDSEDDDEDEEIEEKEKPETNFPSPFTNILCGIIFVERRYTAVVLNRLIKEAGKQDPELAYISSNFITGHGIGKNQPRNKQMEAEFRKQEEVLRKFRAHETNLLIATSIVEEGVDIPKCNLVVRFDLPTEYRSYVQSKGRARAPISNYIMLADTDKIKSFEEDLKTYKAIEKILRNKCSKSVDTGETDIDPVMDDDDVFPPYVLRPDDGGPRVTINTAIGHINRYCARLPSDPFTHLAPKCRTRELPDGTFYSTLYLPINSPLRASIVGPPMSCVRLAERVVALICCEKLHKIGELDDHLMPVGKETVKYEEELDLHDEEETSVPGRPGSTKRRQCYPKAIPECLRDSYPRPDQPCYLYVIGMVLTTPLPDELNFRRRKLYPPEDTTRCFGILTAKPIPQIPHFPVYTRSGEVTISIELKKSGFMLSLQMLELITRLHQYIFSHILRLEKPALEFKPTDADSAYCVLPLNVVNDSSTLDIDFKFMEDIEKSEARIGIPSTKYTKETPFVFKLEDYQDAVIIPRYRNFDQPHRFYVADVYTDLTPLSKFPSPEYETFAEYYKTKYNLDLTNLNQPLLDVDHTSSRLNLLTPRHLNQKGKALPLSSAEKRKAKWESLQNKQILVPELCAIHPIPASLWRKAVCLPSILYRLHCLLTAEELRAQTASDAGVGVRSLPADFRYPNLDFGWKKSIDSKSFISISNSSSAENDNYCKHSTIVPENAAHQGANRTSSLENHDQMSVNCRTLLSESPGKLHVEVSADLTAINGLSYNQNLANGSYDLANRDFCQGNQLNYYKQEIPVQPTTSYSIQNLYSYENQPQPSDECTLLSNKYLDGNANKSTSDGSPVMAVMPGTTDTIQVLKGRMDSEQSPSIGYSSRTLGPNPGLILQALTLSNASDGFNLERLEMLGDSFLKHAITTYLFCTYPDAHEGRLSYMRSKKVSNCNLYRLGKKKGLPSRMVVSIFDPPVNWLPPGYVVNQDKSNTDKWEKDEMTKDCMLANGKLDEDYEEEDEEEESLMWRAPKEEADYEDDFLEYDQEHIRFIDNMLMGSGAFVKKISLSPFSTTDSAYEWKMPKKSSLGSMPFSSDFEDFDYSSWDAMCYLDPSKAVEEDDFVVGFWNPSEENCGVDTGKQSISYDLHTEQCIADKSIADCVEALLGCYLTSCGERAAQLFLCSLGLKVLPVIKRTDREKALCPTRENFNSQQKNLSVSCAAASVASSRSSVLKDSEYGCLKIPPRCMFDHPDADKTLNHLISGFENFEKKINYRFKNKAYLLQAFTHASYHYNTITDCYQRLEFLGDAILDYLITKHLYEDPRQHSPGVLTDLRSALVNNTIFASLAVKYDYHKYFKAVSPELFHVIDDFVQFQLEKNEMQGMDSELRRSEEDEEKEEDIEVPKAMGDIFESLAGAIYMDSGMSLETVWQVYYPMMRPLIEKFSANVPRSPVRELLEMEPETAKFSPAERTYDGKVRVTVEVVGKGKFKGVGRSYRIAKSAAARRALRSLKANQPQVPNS
row,SMILES,z-score
1,CC12CCC(C(=O)O)(CC1=O)C2(C)C (stereo not given),2.29 (inactive)
2,COc1cc(/C=C2/N=C(c3ccccc3)N(C)C2=O)cc(OC)c1OC,2.54 (inactive)
3,O=C1C(=O)N(CCCn2ccnc2)C(c2ccco2)/C1=C(\O)c1ccccc1 (stereo not given),2.79 (inactive)
4,C=CCn1c(Oc2ccccc2Cl)nc2c1c(=O)n(C)c(=O)n2C,0.6 (inactive)
5,CCCCSc1nnc2c(n1)OC=Nc1ccc(Br)cc1-2,1.93 (inactive)
6,O=C1c2oc3ccccc3c(=O)c2C(c2ccccc2F)N1c1nncs1 (stereo not given),-0.05 (inactive)
7,COc1cccc(C2Nc3ccccc3-c3cc(C)nn32)c1O (stereo not given),-0.43 (inactive)
8,CCOC(=O)C(C)Oc1ccc2c(=O)c(-c3ccc(OC)c(OC)c3)c(C(F)(F)F)oc2c1 (stereo not given),0.03 (inactive)
9,Cc1ccc(N2C(=O)c3oc4cc(C)c(C)cc4c(=O)c3C2c2ccc(O)cc2)nc1 (stereo not given),0.43 (inactive)
10,CCn1c(CSc2nc(-c3ccc(Cl)cc3)cn2-c2ccc(C)cc2)n[nH]c1=S,5.38 (active)
11,O=C1C2=C(Nc3ccccc3S(=O)(=O)C2c2ccc(Cl)cc2)c2ccccc21 (stereo not given),5.21 (active)
12,O=C(Nc1cccc2ncccc12)c1sc2ccccc2c1Cl,0.23 (inactive)
13,CSc1sc(C(=O)NN)cc1C#N,1.26 (inactive)
14,CCOc1ccc(NS(=O)(=O)c2ccc(Cl)cc2)cc1,0.5 (inactive)
15,CCS(=O)(=O)n1nc(-c2ccc(OC)cc2)nc1SC,3.58 (active)
16,C/C(=N\NS(=O)(=O)c1ccc(Cl)cc1)c1cc(-c2ccccc2)no1,-0.51 (inactive)
17,CCOC(=O)c1sc(SC(C)C)c2c1CC(C)(C)CC2=O,-1.12 (inactive)
18,COc1cc(C2C3=C(CC(C)(C)CC3=O)NC3=C2C(=O)CC(C)(C)C3)ccc1O,1.78 (inactive)
19,O=C(O)/C=C/C(=O)N1CCN(c2nccc(C(F)(F)F)n2)CC1,0.2 (inactive)
20,FC(F)(F)c1cc(Cl)c2ncc(-c3ccc(Cl)c(Cl)c3)nc2c1,1.2 (inactive)
21,C#CC1(NS(=O)(=O)c2ccc(Sc3ccccc3)c([N+](=O)[O-])c2)CCCCC1,-0.19 (inactive)
22,c1cc(CNCc2ccc3c(c2)OCO3)ccn1,3.21 (active)
23,COc1cc(O)ccc1C1Nc2c(C)cc(C)cc2-c2cc(C)nn21 (stereo not given),2.86 (inactive)
24,CC(C)N(CCC#N)CN1C(=O)c2ccccc2C1=O,1.63 (inactive)
25,O=C(NCc1ccccc1)c1cc2sccc2s1,3.86 (active)

row,SMILES,z-score
1,O=C(c1ccco1)N1CCC2(Cl)CCCCC2C1c1ccccc1 (stereo not given),-2.84 (inactive)
2,Cc1nc2ccccc2c2c1C(=O)N(c1ccc(C(=O)OCC(=O)c3ccccc3)cc1)C2=O,0.06 (inactive)
3,O=C(c1cccnc1)N(c1cc2sc(=O)oc2c2ccccc12)S(=O)(=O)c1ccccc1,-2.86 (inactive)
4,Cc1cc2c(cc1C)CSC(C)(c1cccc([N+](=O)[O-])c1)SC2,-1.77 (inactive)
5,O=C(c1cccn1-c1ccc(F)cc1)C(F)(F)F,-0.2 (inactive)
6,CN(C)c1ccc(C2/C(=C(/O)c3ccccc3)C(=O)C(=O)N2CCO)cc1 (stereo not given),-1.23 (inactive)
7,O=C1c2oc3ccccc3c(=O)c2C(c2cccc(O)c2)N1c1ccccn1 (stereo not given),3.7 (active)
8,Cc1onc(-c2c(Cl)cccc2Cl)c1C(=O)NN(C)c1ccc([N+](=O)[O-])cn1,0.9 (inactive)
9,CCCCN1C(=O)C2(/C(=C(/O)c3ccc(F)cc3)C(=O)C(=O)N2CCCOC)c2ccccc21 (stereo not given),2.27 (inactive)
10,O=C(O)/C=C/C(=O)Nc1cccc([N+](=O)[O-])c1,1.26 (inactive)
11,Cn1nccc1NC(=O)CC(CC(=O)O)c1ccccc1 (stereo not given),-0.73 (inactive)
12,O=c1c(-c2ccc(OC3O[C@H](CO)[C@@H](O)[C@H](O)[C@H]3O)cc2)coc2cc(O)cc(O)c12 (stereo not given in full),0.24 (inactive)
13,Cc1ccc(OS(=O)(=O)c2ccc(F)cc2)c([N+](=O)[O-])n1,-1.06 (inactive)
14,Oc1ccccc1C1=NN2C(C1)c1cc(Br)ccc1OC2c1ccncc1 (stereo not given),12.7 (active)
15,Fc1ccc(NC2=NCCN=C(Nc3ccc(F)cc3F)SS2)c(F)c1,-0.47 (inactive)
16,Cc1ccc(O)c(C2=NN3C(C2)c2cc(Cl)ccc2OC3c2ccncc2)c1 (stereo not given),-0.01 (inactive)
17,COC(=O)c1ccc(C2Nc3ccccc3NC3=C2C(=O)CC(c2ccccc2)C3)cc1 (stereo not given),3.94 (active)
18,Cc1cc(C)cc(Oc2coc3cc(OCC(=O)OC(C)C)ccc3c2=O)c1,0.93 (inactive)
19,COc1cccc(/C=N/NC(=S)Nc2cc(C(F)(F)F)cc(C(F)(F)F)c2)c1O,5.84 (active)
20,COc1ccc(CN2CCN(Cc3ccccc3OC)CC2)cc1Br,3.53 (active)
21,CCOC(=O)c1c(C)oc2ccc(OCc3ccc(C(=O)OC)cc3)cc12,0.32 (inactive)
22,CN(C)NC(=O)c1csnc1-c1c(Cl)cccc1Cl,3.48 (active)
23,Cc1[nH]n(C)c(=O)c1C(=O)c1c(-c2c(Cl)cccc2Cl)noc1C,-0.59 (inactive)
24,NC(=O)c1c(NC(=O)CSc2nc3ccccc3o2)sc2c1CCC2,0.14 (inactive)
25,CS(=O)(=O)n1nc(-c2ccccc2)nc1NCc1ccco1,4.95 (active)

row,SMILES,z-score
1,O=C(CS(=O)(=O)c1ccc(C(F)(F)F)cn1)NNC(=O)c1ccccc1,0.59 (inactive)
2,c1ccc(NCc2ccc3c(c2)OCO3)nc1,-1.56 (inactive)
3,COc1ccc2c(c1)CCCC2=Nc1ccccc1C(F)(F)F,4.81 (active)
4,Cn1c2c(c(=O)n(C)c1=O)C(c1ccc(F)cc1)C1=C(N2)c2ccccc2C1=O (stereo not given),1.52 (inactive)
5,Cc1cc(NC(=O)Nc2ccccc2)n(-c2ccccc2)n1,-0.46 (inactive)
6,COC(=O)c1ccc([C@@H]2Nc3ccc(F)cc3[C@@H]3C=CC[C@@H]32)cc1,0.68 (inactive)
7,CC1(C)SC2C(NC(=O)COc3ccccc3)C(=O)N2C1C(=O)O (stereo not given),1.11 (inactive)
8,O=C1NC(c2ccccc2)=N/C1=C/c1ccc(F)cc1,3.84 (active)
9,O=C1c2ccccc2C(=O)C1c1ccccc1,0.31 (inactive)
10,CCc1ccnc(NS(=O)(=O)c2ccc3c(c2)OCCO3)c1,0.59 (inactive)
11,Cc1c2occ(-c3ccccc3)c2cc2c1oc(=O)c1ccccc12,2.4 (inactive)
12,Cc1nc(-c2ccc(S(=O)(=O)N3CCCN(c4ncc(C(F)(F)F)cc4Cl)CC3)s2)cs1,-1.58 (inactive)
13,CCCN1C(=O)C2(/C(=C(/O)c3ccc(F)cc3)C(=O)C(=O)N2CCCN(C)C)c2ccccc21 (stereo not given),-0.34 (inactive)
14,Cc1ccc(-c2nnc(Nc3ccccc3)c3ccccc23)cc1S(=O)(=O)NCCO,0.4 (inactive)
15,Cc1ccc(C(=O)NNc2ncnc3sccc23)cc1,0.13 (inactive)
16,Cc1nn2c3c(cnc2c1-c1ccc(F)cc1)C(=O)CC(c1cccc(Cl)c1)C3 (stereo not given),0.34 (inactive)
17,O=C1COCC(=O)N1c1ccc2c(c1)OCO2,3.01 (active)
18,COCCOC(=O)C1=C(C)NC2=C(C(=O)CC(C)(C)C2)C1c1ccc(Br)cc1 (stereo not given),-0.9 (inactive)
19,COc1ccc(-c2nn3c(-c4ccc(OC)cc4)nnc3c3ccccc23)cc1,3.15 (active)
20,O=C(Nc1ccccc1)Nc1ccc(C(F)(F)F)cn1,0.31 (inactive)
21,Cc1ccc(N2C(=O)c3oc4ccccc4c(=O)c3C2c2cccnc2)nc1 (stereo not given),3.52 (active)
22,CC1=C(C(=O)OCCc2ccccc2)C(c2cccs2)C2=C(CCCC2=O)N1 (stereo not given),0.14 (inactive)
23,Cc1ccc2nc(-c3ccc(NS(=O)(=O)c4ccc(Cl)s4)cc3)sc2c1,4.31 (active)
24,Fc1ccc2onc(-c3cnn(-c4ccccc4)c3)c2c1,3.3 (active)
25,CCOC(=O)c1sc2ccccc2c1N,0.22 (inactive)

row,SMILES,z-score
1,CSc1sc(C(=O)c2ccc(Cl)cc2)c2c1C(=O)CCC2,-1.08 (inactive)
2,CCCCNC(=O)Nc1onc(-c2c(Cl)cccc2Cl)c1C(=O)OC,0.02 (inactive)
3,O=c1oc2cc(S(=O)(=O)N3CCCCC3)ccc2c2ccc(S(=O)(=O)N3CCCCC3)cc12,1.67 (inactive)
4,COc1ccc(OC)c(NC(=O)Cn2cc(C(=O)C3CC3)c3ccccc32)c1,0.03 (inactive)
5,O=C1CC(N2CCN(C(c3ccccc3)c3ccccc3)CC2)C(=O)N1c1cccc(Cl)c1 (stereo not given),-0.21 (inactive)
6,O=C(CSc1nc2ccccc2nc1N1CCCC1)N1CCN(c2ccccc2)CC1,1.57 (inactive)
7,Cc1nc(N/N=C2\CCCc3ccccc32)sc1C,0.78 (inactive)
8,COc1ncnc2sc(C(=O)O)c(C)c12,0.21 (inactive)
9,O=[N+]([O-])c1cc(-c2cnc3ccccc3n2)ccc1Sc1ccccn1,15.7 (inactive)
10,CCCC1c2ccsc2CCN1C(=S)Nc1ccccc1C(=O)OC (stereo not given),-0.25 (inactive)
11,O=S(=O)(c1cc(Cl)c(Cl)cc1Cl)N1CCc2[nH]c3ccc(F)cc3c2C1,-0.85 (inactive)
12,Cc1ccc(C2Nc3cccc4cccc(c34)N2)cc1,3.06 (active)
13,CCCN1C(=O)C(O)(CC(=O)c2ccc(C(C)(C)C)cc2)c2ccccc21 (stereo not given),-0.52 (inactive)
14,Cn1c(SCC(=O)Nc2cccc(C(F)(F)F)c2)nnc1SCC(=O)Nc1cccc(C(F)(F)F)c1,-0.05 (inactive)
15,CCOC(=O)/C(=N\Nc1ccccc1)c1csc(N)n1,0.02 (inactive)
16,CC(C)Cn1c(C2CC(=O)N(c3ccccc3)C2)nc2ccccc21 (stereo not given),5.98 (active)
17,CSC(=Nc1cc(C(F)(F)F)cc(C(F)(F)F)c1)N1CCCCC1,5.99 (active)
18,Cc1ccc(-c2nnc(N3CCOCC3)c3ccccc23)cc1S(=O)(=O)N1CCCCC1,-4.68 (inactive)
19,CCOc1ccc(S(=O)(=O)N2CCSC2c2cccc(Cl)c2)cc1 (stereo not given),1.41 (inactive)
20,CC(C)(C)NC(=O)c1nn2c(C(F)(F)F)cc(-c3ccccc3)nc2c1Cl,-0.55 (inactive)
21,O=C(N/C=C/c1ccsc1)Nc1cc(C(F)(F)F)cc(C(F)(F)F)c1,0.88 (inactive)
22,CCOC(=O)c1ccc(NCN2C(=O)c3ccccc3C2=O)cc1,0.49 (inactive)
23,Cc1cc(O)cc(C)c1/C=C1\NC(=O)NC1=O,0.4 (inactive)
24,COc1cccc(C2Nc3cccc4cccc(c34)N2)c1,3.24 (active)
25,CCCNC(=O)NNC(=O)Cn1nnc(N2CCOCC2)n1,11.9 (inactive)

# Source: PubChem BioAssay AID1347074 (Center for Chemical Genomics, University of Michigan, 2019)
